# Assay outcomes (PubChem BioAssay)
# ERK AVP block: blocks ERK signaling stimulated by vasopressin; HEK293-V1b, vasopressin-stimulated pERK AlphaScreen; Potency, µM (highest dose often 57.5 µM), hits mostly inhibitors; actives 0.99% (n = 72,000); AID 995; note: nearly all actives have a fitted effect of over 55% in size
#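 Overnight-seeded V1b-HEK293 cells in 1% FBS got compound, then vasopressin (25 nM final, 5 min, 37C), then lysis buffer. AlphaScreen detection of phospho-ERK; activity normalized to basal and full-stimulation controls.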
# HEK293 cAMP cs: parental HEK293 cAMP activation (counter-screen); Potency, µM (top dose mostly 57.1 µM), hits mostly activators; parental HEK293 CNG cAMP sensor, membrane potential fluorescence; actives 2.5% (n = 73,000); note: nearly all actives have a fitted effect of over 55% in size
#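 Parental HEK 293 cells stably expressing a modified CNG channel (no TSHR) report cAMP rise as membrane depolarization. Membrane potential dye with 100 uM RO 20-1724 was loaded for 60 min at room temperature, then compound added for 30 min; fluorescence read at 590 nm.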
# TSHR ag: agonists of human thyroid stimulating hormone receptor. AID 926. actives 0.48% (n = 73,000). HEK293-CNG-TSHR cells (CNG channel as cAMP sensor), membrane potential dye, cAMP. Potency, µM (doses to about 57.1 µM), hits mostly activators. P16473; active = well fitted activation curve with a large enough effect in the main read-out, with a control signal flat, not every such curve was filed as active; inconclusive = small, poorly fitted or top-dose-only effect, or a change in a side signal; inactive = no such curve, though single readings can be large or run the other way; reference of the percent scale not stated here;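 note: the control signal comes from parental cells without the receptor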
#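 HEK 293 cells stably expressing TSHR and a cAMP-gated CNG channel; parental CNG-only cells as counterscreen. Cells preloaded 60 min with membrane potential dye plus 100 uM RO 20-1724, then compound 30 min; fluorescence read at 590 nm.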
# Tau fil binding: binds recombinant human tau filaments. P10636. recombinant tau filaments, thioflavin S fluorescence, 15 h; filaments grown with octadecylsulfate alongside compound. Potency, µM (highest dose often 57.1 µM). actives 2% (n = 71,000). AID 596;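 note: actives lower thioflavin S fluorescence by blocking filaments or displacing dye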
# Target sequence (P10636 whole entry, looked up): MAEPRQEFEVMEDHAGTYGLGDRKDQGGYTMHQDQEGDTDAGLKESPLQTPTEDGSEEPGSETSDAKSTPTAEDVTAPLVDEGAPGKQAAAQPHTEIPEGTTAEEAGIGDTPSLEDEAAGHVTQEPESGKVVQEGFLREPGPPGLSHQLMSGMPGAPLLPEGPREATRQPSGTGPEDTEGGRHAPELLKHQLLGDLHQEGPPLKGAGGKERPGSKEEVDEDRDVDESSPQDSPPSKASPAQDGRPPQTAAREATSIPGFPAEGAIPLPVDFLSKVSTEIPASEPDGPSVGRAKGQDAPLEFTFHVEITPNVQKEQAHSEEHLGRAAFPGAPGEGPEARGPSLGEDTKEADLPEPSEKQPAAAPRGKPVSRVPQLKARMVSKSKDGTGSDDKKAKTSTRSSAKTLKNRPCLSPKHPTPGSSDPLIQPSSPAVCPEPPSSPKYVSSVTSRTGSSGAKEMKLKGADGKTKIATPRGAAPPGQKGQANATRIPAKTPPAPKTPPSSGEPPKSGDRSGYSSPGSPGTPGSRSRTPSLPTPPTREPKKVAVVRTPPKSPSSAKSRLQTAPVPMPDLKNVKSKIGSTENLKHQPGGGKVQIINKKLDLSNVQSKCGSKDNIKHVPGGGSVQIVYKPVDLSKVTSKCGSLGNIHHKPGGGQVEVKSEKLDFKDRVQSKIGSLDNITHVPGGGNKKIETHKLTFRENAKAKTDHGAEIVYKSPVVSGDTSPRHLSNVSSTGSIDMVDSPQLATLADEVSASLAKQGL
#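 Tau 2 uM in ThS buffer dispensed; compound added; 60 uM ODS added (finals 1 uM tau, 30 uM ODS); 15 h 37 C; fluor ex450/em510.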
# CRE Fsk mod: modulators of forskolin-stimulated CRE signaling in CHO cells; CHO CRE-bla reporter (cAMP response element driving beta-lactamase), forskolin EC10, beta-lactamase ratio; actives 2.5% (n = 71,000); Potency, µM (top dose mostly 38.2 µM), usual class: activators; AID 662; active = well fitted activation curve with a large enough effect in the signal ratio, with a control signal flat, not every such curve was filed as active; inconclusive = small, poorly fitted or top-dose-only effect, or effect the other way, or a change in a side signal; the % refers to the signal ratio
#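 Titrated compounds plus EC10 NKH 477 on CHO CRE-bla cells, 3 h, 37 °C. CCF4, 2 h RT. Ratio 460/530 nm → AC50.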
# A number is an active result; - = inactive; ? = inconclusive; . = no result shown; [ ] = another dose, or the depositor's remark. Hits are enriched below; roughly 7.4% of the tested compounds scored in any of these assays. Unless noted, calls come from the whole dose curve; as a rule, active = well fitted curve in the direction sought with a large enough effect; inconclusive = small, poorly fitted or top-dose-only effect, or another doubt; inactive = no such curve, though single readings can be large; an effect the other way counts as inactive or inconclusive.
SMILES,ERK AVP block,HEK293 cAMP cs,TSHR ag,Tau fil binding,CRE Fsk mod
C[C@@H](C(=O)NCc1ccccc1)[C@H]1C[C@]1(C)[C@H](NC(=O)OCc1ccccc1)c1ccccc1,-,16µM,?,-,?
CC(C)C1N=C2c3ccccc3N=C(SCc3cc(=O)n4cc(Cl)ccc4n3)N2C1=O (configuration not stated),-,-,-,-,1.3µM
CC(C)=CCC/C(C)=C/C=O,-,-,-,-,-
Cc1cc(Cl)ccc1OC(C)C(=O)Nc1ccccc1N1CCOCC1 (configuration not stated),-,25µM,?,?,-
Cc1ccc(Cn2nnc3c(=O)n(Cc4cc(C)ccc4C)cnc32)cc1,-,3.2µM,?,-,?
O=C(O)[C@@H](c1ccccc1)[C@@H](C(=O)O)c1ccccc1,-[11.5 µM],-[11.4 µM],-[11.4 µM],-[11.4 µM],-[7.6 µM]
CCN(CC)CCCCn1c(-c2ccccc2)nc2c(NCCOC)nc(C)nc21,-,-,-,-,-
CCOC(=O)c1c(O)[nH]c(=O)c(CC)c1C,-[11.5 µM],-[11.4 µM],-[11.4 µM],-[11.4 µM],-[7.6 µM]
COc1cc2c(cc1NC(=O)c1ccco1)CCCC2,-,?,?,-[11.4 µM],?
Cc1ccc2oc3c(c(=O)c2c1)C(c1cccc(Cl)c1)N(CCCN1CCOCC1)C3=O (configuration not stated),.,-,-,12.6µM,?
CCCCCCn1c(N(CC)CC)nc2c1c(=O)[nH]c(=O)n2C,?,-,-,-,10µM
c1ccc(-c2cccc(N3CC[C@@]4(CCCNC4)C3)c2)cc1,-,-,-,13µM,-
COC(=O)[C@@H]1O[C@@H](SCCN)[C@@H](O)[C@H](O)[C@H]1O,-[11.5 µM],-[11.4 µM],-[11.4 µM],-[11.4 µM],-[7.6 µM]
CC(C)(C)N1C(=O)Cc2c1nc(N)c1c(N)nc(N3CCCCC3CO)c(C#N)c21 (configuration not stated),-,-,-,7.94µM,2.51µM
Cn1c(=O)c2c(nc(CN3CCc4ccccc4C3)n2CCc2ccccc2)n(C)c1=O,-,5µM,?,-,-
O=c1c2ccccc2nc(SCc2cn3ccsc3n2)n1-c1ccccc1F,-,?,?,-,5.01µM
Cn1cccc1C(=O)N1CCC[C@@]2(CCN(Cc3cc(C(F)(F)F)cc(C(F)(F)F)c3)C2)C1,-,13µM,?,-,?
O=C(O)C1C2CCC(O2)C1C(=O)Nc1cccc(F)c1 (configuration not stated),-,-,-,-,10µM
O=C1C2=CC[C@H]3C(=O)N(Cc4ccc5c(c4)OCO5)C(=O)[C@@H]3[C@@H]2[C@H](O)[C@@H]2O[C@H]12,-[11.5 µM],-[11.4 µM],-[11.4 µM],.,.
O=C(COC(=O)Cc1cn2ccsc2n1)NC12CC3CC(CC(C3)C1)C2,?,-,-,-,-
NCCC[C@@H](CC(=O)N[C@@H]1CCCC[C@H]1C(=O)N[C@H](CC(=O)N[C@@H](CCC(=O)O)CC(=O)O)Cc1ccccc1)NC(=O)C[C@H](CO)NC(=O)[C@@H]1CCCC[C@H]1N,.,-,-,-,?
CC(C)C[C@@H](CC(=O)N[C@@H](CCC(=O)O)CC(=O)O)NC(=O)[C@@H]1CCCC[C@H]1NC(=O)C[C@H](CCCN)NC(=O)C[C@H](Cc1ccccc1)NC(=O)[C@@H]1CCCC[C@H]1N,.,-,-,-,-
CCNc1ncc2nc(C)c(=O)n(Cc3cccs3)c2n1,16µM,?,?,-,10µM
COc1cc(C(=O)OCC(=O)c2cc(C)n(C)c2C)cc(NC(=O)c2ccco2)c1OC,-,?,?,-,3.16µM
CC[N+](CC)(CC)CC[C@](O)(c1ccccc1)C1CCCCC1,-,-,-,-,-
SMILES,ERK AVP block,HEK293 cAMP cs,TSHR ag,Tau fil binding,CRE Fsk mod
CCOc1ccc2[nH]c(=O)c(C(c3nnnn3Cc3ccco3)N3CCC(C)CC3)cc2c1 (configuration not stated),-,32µM,?,-,-
Cc1noc(C)c1C(=O)N1CCC2(CC1)CCN(C(c1ccccc1)c1ccccc1)CC2,-,-,32µM,-,-
COc1cc2c3cc1Oc1cc(ccc1O)C[C@@H]1c4c(cc(OC)c(O)c4Oc4ccc(cc4)C[C@H]3[N+](C)(C)CC2)CC[N+]1(C)C,-[11.5 µM],?,?,-[11.4 µM],-[7.6 µM]
Cn1cccc1C(=O)N1CCC2(CC1)CCN(c1cccc(-c3ccccc3)c1)CC2,?,-,-,-,-
O=C1c2ccc(O)c(O)c2C(=O)c2c(O)ccc(O)c21,3.2µM,.,.,.,.
CCOC(=O)c1[nH]c2ccc(OC)cc2c1NC(=O)C(C)N1CCC2(CC1)OCCO2 (configuration not stated),?,-,-,-,-
c1ccc(CN2CCC3(CC2)SSC2(CCN(Cc4ccccc4)CC2)SS3)cc1,-[11.5 µM],-[11.4 µM],-[11.4 µM],-[11.4 µM],-[7.6 µM]
COc1ccc(N2CCN(Cc3nc4c(c(=O)n(C)c(=O)n4C)n3CCc3ccccc3)CC2)cc1,.,?,?,13µM,?
O=C(O)C12CC3(C(=O)O)CC(C(=O)O)(CC(C(=O)O)(C1)C3=O)C2=O,-[11.5 µM],-[11.4 µM],-[11.4 µM],-[11.4 µM],-[7.6 µM]
CC1CCN(C(=O)COC(=O)c2cc3ccccc3cc2O)CC1,?,0.2µM,?,-,-
COc1ccc(Nc2nc(C)c3ccccc3n2)cc1,?,-,-,-,-
COc1ccc(C(c2nnnn2Cc2cccs2)N2CCN(c3ccccc3F)CC2)cc1 (configuration not stated),-,20µM,?,-,?
C/C(=N\O)c1cccc[n+]1Cc1ccccc1,-[11.5 µM],-[11.4 µM],-[11.4 µM],-[11.4 µM],-[7.6 µM]
Cn1c(=O)c2c(nc(CN3CCCCC3)n2Cc2c(F)cccc2Cl)n(C)c1=O,.,?,?,-,13µM
COc1cc2ccccc2cc1-c1nnc(COc2ccccc2)o1,-,-,-,-,-
CCCCCCCC/C=C\CCCCCCCC(=O)N[C@@H](CO)Cc1ccc(O)cc1,-,-,-,-,-
c1ccc(Cn2nnc3c(N4CCOCC4)ncnc32)cc1,-,-,-,-,10µM
Cc1ccc(-c2nc(CS(=O)(=O)CC(=O)N3CC(C)CC(C)C3)c(C)o2)cc1 (configuration not stated),?,32µM,?,-,-
CCC(C)C1C(C#N)=C(N)Oc2n[nH]c(-c3ccccc3)c21 (configuration not stated),.,25µM,?,-,-
c1coc(-c2nnc(SCc3cn4ccccc4n3)o2)c1,-,-,-,-,10µM
CCC/C=C(\CCC)C(NC(=O)c1ccc(C(F)(F)F)cc1)c1ccccc1 (configuration not stated),-,16µM,?,-,?
CC(=O)c1ccc(C2C=CC(O)C(CO)O2)cc1 (configuration not stated),-[11.5 µM],-[11.4 µM],-[11.4 µM],.,.
COc1ccc(Cl)cc1NC(=O)c1ccco1,-,?,?,-,-
CCN=C(N)CSS(=O)(=O)O,-[11.5 µM],-[11.4 µM],-[11.4 µM],-[11.4 µM],-[7.6 µM]
COc1ccccc1-c1cc(N)n(S(=O)(=O)c2ccc(F)c(C)c2)n1,-,-,-,-,-
O=C(CSc1nnc(-c2ccc(Br)cc2)o1)Nc1cccc2ccccc12,-,-,0.04µM,-,-
CC(C)(C)NC[C@@H](O)COc1ccccc1C1CCCC1,-,-,-,13µM,-
CCn1c(SCc2ccc(OC)cc2)nnc1-c1ccncc1,-,25µM,?,-,?
O=C(Nc1cnn(Cc2ccc(F)cc2)c1)c1cc2nc(-c3ccco3)cc(C(F)(F)F)n2n1,-,-,-,16µM,-
CC(C=O)Cc1ccc(C(C)(C)C)cc1 (configuration not stated),-,?,?,-,-
